PubChem BioAssay AID1159580 (chemical genetic matrix, 2015)
“And” between values parts separate entries of the source, which are not always exact repeats. Identical values can stand only once. Out of some 5,500 compounds screened, about 2,000 (36%) were called active. Not shown: some 18% with an inconclusive outcome. No stated cut-off is given here; in the data, active means normalized growth mostly below about 0.91 (no sharp cut-off); inconclusive means no clear call, values can overlap the other calls; inactive means mostly above about 0.92. This is one part of the list.

Assay: chemical genetic growth profiling, strain panel (AID 1159580);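 further: tested at 20 µM; growth read once vehicle control cultures reached saturation at 30 °C; 1 = growth at the plate median or of vehicle wells; lower values mean less growth of the strain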
Conditions: S. cerevisiae deletion strains, growth OD

Measured: normalized growth

O=[N+]([O-])c1cc([As](=O)(O)O)ccc1O
inactive: locus YAL013W, strain DEP1, active compounds read low 0.987 | locus YAL021C, strain ccr4, active compounds read low 0.965 | locus YAL026C, strain drs2, active compounds read low 0.975 | locus YAL030W, strain snc1, active compounds read low 0.971 | locus YBL061C, strain skt5, active compounds read low 0.979 | locus YBR009C, strain hhf1, active compounds read low 0.975 | locus YBR021W, strain FUR4, active compounds read low 1.01 | locus YBR023C, strain chs3, active compounds read low 0.986 | locus YBR171W, strain sec66, active compounds read low 0.946 | locus YBR229C, strain ROT2, active compounds read low 1 | locus YBR231C, strain swc5, active compounds read low 0.946 | locus YBR279W, strain paf1, active compounds read low 0.963 | locus YCL011C, strain gbp2, active compounds read low 0.991 | locus YCL016C, strain dcc1, active compounds read low 0.99 | locus YCL029C, strain bik1, active compounds read low 0.914 | locus YCL069W, strain vba3, active compounds read low 0.967 | locus YCR088W, strain abp1, active compounds read low 0.975 | locus YDL005C, strain med2, active compounds read low 0.972 | locus YDL035C, strain GPR1, active compounds read low 1 | locus YDL040C, strain nat1, active compounds read low 0.958 | locus YDL074C, strain BRE1, active compounds read low 0.977 | locus YDL101C, strain DUN1, active compounds read low 1 | locus YDL134C, strain PPH21, active compounds read low 0.989 | locus YDL185W, strain tfp1, active compounds read low 0.978 | locus YDR001C, strain nth1, active compounds read low 0.967 | locus YDR069C, strain doa4, active compounds read low 0.945 | locus YDR137W, strain rgp1, active compounds read low 0.984 | locus YDR150W, strain NUM1, active compounds read low 0.987 | locus YDR159W, strain sac3, active compounds read low 0.978 | locus YDR162C, strain NBP2, active compounds read low 0.962 | locus YDR195W, strain ref2 0.898 | locus YDR297W, strain sur2, active compounds read low 0.971 | locus YDR334W, strain swr1, active compounds read low 0.958 | locus YDR335W, strain msn5, active compounds read low 0.972 | locus YDR392W, strain spt3, active compounds read low 0.989 | locus YEL003W, strain gim4, active compounds read low 0.963 | locus YEL037C, strain rad23, active compounds read low 0.953 | locus YEL061C, strain CIN8 (second series), active compounds read low 0.971 | locus YEL061C, strain CIN8, active compounds read low 0.993 | locus YER015W, strain faa2, active compounds read low 0.958 | locus YER016W, strain bim1, active compounds read low 0.997 | locus YER111C, strain swi4, active compounds read low 0.949 | locus YER155C, strain BEM2 (second series), active compounds read low 0.953 | locus YER155C, strain BEM2, active compounds read low 0.998 | locus YER167W, strain BCK2, active compounds read low 1.02 | locus YFR010W, strain ubp6, active compounds read low 0.949 | locus YGL167C, strain pmr1, active compounds read low 0.971 | locus YGL173C, strain kem1, active compounds read low 0.964 | locus YGL227W, strain vid30, active compounds read low 0.964 | locus YGL240W, strain doc1, active compounds read low 0.946 | locus YGL248W, strain PDE1, active compounds read low 0.992 | locus YGL253W, strain hxk2, active compounds read low 0.963 | locus YGR078C, strain PAC10, active compounds read low 0.958 | locus YGR229C, strain SMI1, active compounds read low 0.981 | locus YHR013C, strain ard1, active compounds read low 0.986 | locus YHR027C, strain rpn1, active compounds read low 0.972 | locus YHR030C, strain SLT2, active compounds read low 0.998 and 1.06 | locus YHR079C, strain IRE1, active compounds read low 1.09 | locus YHR129C, strain ARP1, active compounds read low 0.999 | locus YHR142W, strain chs7, active compounds read low 0.968 | locus YIL066C, strain RNR3, active compounds read low 1.04 | locus YIL073C, strain SPO22, active compounds read low 1.06 | locus YJL092W, strain hpr5, active compounds read low 0.969 | locus YJL095W, strain BCK1 (second series), active compounds read low 0.966 | locus YJL095W, strain BCK1, active compounds read low 0.999 and 1.02 | locus YJL115W, strain asf1, active compounds read low 0.962 | locus YJL129C, strain trk1, active compounds read low 0.936 | locus YJL134W, strain LCB3, active compounds read low 0.991 | locus YJL154C, strain vps35, active compounds read low 0.945 | locus YJL164C, strain tpk1, active compounds read low 1 | locus YJL166W, strain qcr8, active compounds read low 0.977 | locus YJL187C, strain SWE1 (second series), active compounds read low 1 | locus YJL187C, strain SWE1, active compounds read low 0.964 | locus YJR043C, strain POL32, active compounds read low 1.02 | locus YJR066W, strain TOR1, active compounds read low 0.989
active: locus YDL192W, strain arf1, active compounds read low 0.214 | locus YDR101C, strain arx1, active compounds read low 0.759 | locus YDR318W, strain mcm21, active compounds read low 0.0896 | locus YDR388W, active compounds read low 0.112 | locus YDR502C, strain sam2, active compounds read low 0.247 | locus YER110C, active compounds read low 0.566 | locus YGL078C, strain dbp3, active compounds read low 0.406 | locus YGL086W, strain mad1, active compounds read low 0.0902 | locus YGR135W, strain pre9, active compounds read low 0.089 | locus YGR252W, strain gcn5, active compounds read low 0.255 | locus YHR079C, strain IRE1 (second series), active compounds read low 0.791 | locus YHR094C, strain hxt1, active compounds read low 0.25 | locus YHR200W, strain rpn10, active compounds read low 0.26 | locus YIL125W, strain kgd1, active compounds read low 0.521 | locus YIR030C, strain dcg1, active compounds read low 0.629 | locus YJL168C, strain set2, active compounds read low 0.453
